Laboratory results: the supplement of paper PMC10646978
± gives the standard deviation.

The molecules below were run on RAW-Dual (murine macrophage reporter line) (assay: IRF reporter (Lucia luciferase) activity fold change vs agonist alone; higher = enhanced IRF activity). Conditions: modulator concentration 10 µM; agonist: MPLA […].
Summary of the method: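 RAW-Dual murine macrophage reporter cells were plated at 50 000 per well in 384-well plates, pin-transferred compound to 10 μM final, and pre-incubated for 1 hour at 37 °C before a PRR agonist was added and the cells incubated overnight. NF-κB activity was read from supernatant SEAP with QUANTI-Blue at 620 nm absorbance, and IRF activity from Lucia luciferase with QUANTI-Luc by luminescence. Each signal was expressed as fold change by dividing by the mean agonist-only control on the same plate. Two replicate plates were averaged, with errors obtained by propagation.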

| SMILES | IRF reporter |
| --- | --- |
| Cc1nc(C(=O)NCC(=O)O)c(O)c2ccc(Oc3ccccc3)cc12 | 0.97 ± 0.28 |
| CCN(CCO)CCCC(C)Nc1ccnc2cc(Cl)ccc12.O=S(=O)(O)O (stereo not given) | 1.15 ± 0.42 |
| COc1ccccc1C(=O)Nc1ccc(-c2nc3cc(C)ccc3o2)cc1 | 1.62 ± 0.14 |
| Cc1c(F)cc(C(=O)NC2CC2)cc1-c1ccc(C(=O)NCC(C)(C)C)cn1 | 0.932 ± 0.088 |
| CNC(=O)C(=O)Nc1cc(Cl)ccc1C | 1.3 ± 0.19 |
| CC(C)(C)C(=O)NCc1cccnc1-c1cccnc1 | 0.97 ± 0.13 |
| O=C(NN=Cc1ccc([N+](=O)[O-])s1)c1ccc(Br)cc1 | 1.14 ± 0.28 |
| Cc1cc(=O)n(CC(=O)N2CCC(c3ccccc3F)S(=O)(=O)CC2)cn1 (stereo not given) | 1.04 ± 0.091 |
| Br.Cc1ccc(Sc2ccccc2N2CCNCC2)c(C)c1 | 1.03 ± 0.12 |
| CCOC(=O)C1=C(C)NC(C)=C(C(=O)OC)C1c1ccc(Cl)cc1 (stereo not given) | 1.26 ± 0.21 |
| O=C(Nc1nc2ccc(Cl)cc2s1)c1ccc(Br)s1 | 1.09 ± 0.11 |
| CC(=O)c1c(C(C)=O)c(C)n(-c2ccccc2N)c1C | 1.43 ± 0.35 |
| O=Cc1ccc(OCc2cccc([N+](=O)[O-])c2)c(Br)c1 | 1.49 ± 0.12 |
| COc1ccccc1N1CCN(CC(O)COc2cccc3ccccc23)CC1 (stereo not given) | 1.35 ± 0.13 |
| CC(=O)Nc1ccc(CC(=O)N2C3C=CCC2CC3)cc1 (stereo not given) | 1.14 ± 0.19 |
| Cc1occc1C(=O)Nc1ccc([N+](=O)[O-])cc1Cl | 0.874 ± 0.2 |
| CC(=O)N1CCN(C(=O)Cn2cnc(-c3ccc(C)cc3)cc2=O)CC1 | 1.18 ± 0.45 |
| O=C(Oc1ccc(C=Nc2ccc([N+](=O)[O-])cc2)cc1)c1ccccc1 | 1.12 ± 0.29 |
| NC(=O)NCC(N)C(=O)O (stereo not given) | 1.02 ± 0.1 |
| CCCCc1oc2ccccc2c1C(=O)c1cc(I)c(OCCN(CC)CC)c(I)c1.Cl | 1.77 ± 0.15 |

| SMILES | IRF reporter |
| --- | --- |
| CN(C)c1ccc(C=NN2C(=O)c3cccc4cccc(c34)C2=O)cc1 | 1.36 ± 0.17 |
| COC(=O)C1=CN(CC2CCCO2)C=C(C(=O)OC)C1c1ccccc1OC (stereo not given) | 1.41 ± 0.16 |
| CN(C)C1C(O)=C(C(N)=O)C(=O)C2(O)C(O)=C3C(=O)c4c(O)cccc4C(C)(O)C3CC12.Cl (stereo not given) | 0.921 ± 0.072 |
| COc1ccccc1N1CCN(CCCNc2cc(=O)n(C)c(=O)n2C)CC1.Cl | 1.12 ± 0.092 |
| O=C(CCCCCN1C(=O)c2cccc3cccc(c23)C1=O)NO | 0.632 ± 0.12 |
| O=C(Nc1cc(C(F)(F)F)cc(C(F)(F)F)c1)c1ccco1 | 0.89 ± 0.15 |
| CO[C@@]1(NC(=O)CSCC#N)C(=O)N2C(C(=O)[O-])=C(CSc3nnnn3C)CS[C@@H]21 [Prestw-700] | 1.24 ± 0.12 |
| Cc1nnc(NC(=O)c2cccc([N+](=O)[O-])c2)s1 | 1.09 ± 0.15 |
| COc1ccc(C2=CC(=Cc3cccc(OC)c3OC)C(=O)O2)c(OC)c1 | 1.16 ± 0.14 |
| Cc1ccc(NC(=O)CN2C(=O)c3ccccc3C2=O)c(C(=O)O)c1 | 1.5 ± 0.18 |
| CCC(C)(C)C(=O)O[C@H]1C[C@@H](C)C=C2C=C[C@H](C)[C@H](CC[C@@H]3C[C@@H](O)CC(=O)O3)[C@H]21 | 0.639 ± 0.17 |
| Cc1ccc(C(=O)NC(=S)Nc2nc(-c3cccc([N+](=O)[O-])c3)cs2)cc1C | 1.12 ± 0.13 |
| O=C(NCCN1CCOCC1)c1ccc(Cl)cc1 | 1.01 ± 0.078 |
| Cl.O=C1NCC2(CCN(CCc3ccccc3)CC2)O1 | 1.78 ± 0.51 |
| CCCc1nc2ccccc2c(NC(=O)CN2CCOCC2)c1CC.O=C(O)C(=O)O | 1.16 ± 0.13 |
| CC(C)(C)c1ccc(C(=O)Nc2nc3ccc([N+](=O)[O-])cc3s2)cc1 | 1.1 ± 0.11 |
| C1N2CN3CN1CN(C2)C3 | 0.949 ± 0.076 |
| O=S(=O)(Nc1ccnc2ccccc12)c1ccccc1 | 1.15 ± 0.19 |
| Cc1cc2c(cc1S(N)(=O)=O)S(=O)(=O)CCC2 | 0.891 ± 0.14 |
| C[C@H](N[C@@H](CCc1ccccc1)C(=O)O)C(=O)N1CCC[C@H]1C(=O)O.O.O | 0.906 ± 0.077 |

What follows are molecules tested on RAW-Dual (murine macrophage reporter line) (assay: viability score (confluency relative to resting cells, overnight) (fraction); higher = more viable, active = viable (0.7 or more)). Conditions: modulator concentration 10 µM.
Summary of the method: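 A compound met the cutoff when both of two confluency masks exceeded 70% of resting cells. Those masks were made with IncuCyte software from IncuCyte images of RAW-Dual macrophages treated overnight at 10 μM final. This is the basis of the viability score, which is confluency relative to resting cells.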

| SMILES | viability score |
| --- | --- |
| Cc1nc(C(=O)NCC(=O)O)c(O)c2ccc(Oc3ccccc3)cc12 | 0.996 (active) |
| CCN(CCO)CCCC(C)Nc1ccnc2cc(Cl)ccc12.O=S(=O)(O)O (stereo not given) | 1 (active) |
| COc1ccccc1C(=O)Nc1ccc(-c2nc3cc(C)ccc3o2)cc1 | 0.975 (active) |
| Cc1c(F)cc(C(=O)NC2CC2)cc1-c1ccc(C(=O)NCC(C)(C)C)cn1 | 1 (active) |
| CNC(=O)C(=O)Nc1cc(Cl)ccc1C | 1 (active) |
| CC(C)(C)C(=O)NCc1cccnc1-c1cccnc1 | 1.01 (active) |
| O=C(NN=Cc1ccc([N+](=O)[O-])s1)c1ccc(Br)cc1 | 0.996 (active) |
| Cc1cc(=O)n(CC(=O)N2CCC(c3ccccc3F)S(=O)(=O)CC2)cn1 (stereo not given) | 1 (active) |
| Br.Cc1ccc(Sc2ccccc2N2CCNCC2)c(C)c1 | 0.527 (inactive) |
| CCOC(=O)C1=C(C)NC(C)=C(C(=O)OC)C1c1ccc(Cl)cc1 (stereo not given) | 0.598 (inactive) |
| O=C(Nc1nc2ccc(Cl)cc2s1)c1ccc(Br)s1 | 0.999 (active) |
| CC(=O)c1c(C(C)=O)c(C)n(-c2ccccc2N)c1C | 1.01 (active) |
| O=Cc1ccc(OCc2cccc([N+](=O)[O-])c2)c(Br)c1 | 1 (active) |
| COc1ccccc1N1CCN(CC(O)COc2cccc3ccccc23)CC1 (stereo not given) | 0.967 (active) |
| CC(=O)Nc1ccc(CC(=O)N2C3C=CCC2CC3)cc1 (stereo not given) | 0.954 (active) |
| Cc1occc1C(=O)Nc1ccc([N+](=O)[O-])cc1Cl | 0.995 (active) |
| CC(=O)N1CCN(C(=O)Cn2cnc(-c3ccc(C)cc3)cc2=O)CC1 | 0.964 (active) |
| O=C(Oc1ccc(C=Nc2ccc([N+](=O)[O-])cc2)cc1)c1ccccc1 | 0.998 (active) |
| NC(=O)NCC(N)C(=O)O (stereo not given) | 0.994 (active) |
| CCCCc1oc2ccccc2c1C(=O)c1cc(I)c(OCCN(CC)CC)c(I)c1.Cl | 1 (active) |

| SMILES | viability score |
| --- | --- |
| CN(C)c1ccc(C=NN2C(=O)c3cccc4cccc(c34)C2=O)cc1 | 1 (active) |
| COC(=O)C1=CN(CC2CCCO2)C=C(C(=O)OC)C1c1ccccc1OC (stereo not given) | 1.02 (active) |
| CN(C)C1C(O)=C(C(N)=O)C(=O)C2(O)C(O)=C3C(=O)c4c(O)cccc4C(C)(O)C3CC12.Cl (stereo not given) | 1 (active) |
| COc1ccccc1N1CCN(CCCNc2cc(=O)n(C)c(=O)n2C)CC1.Cl | 0.996 (active) |
| O=C(CCCCCN1C(=O)c2cccc3cccc(c23)C1=O)NO | 0.536 (inactive) |
| O=C(Nc1cc(C(F)(F)F)cc(C(F)(F)F)c1)c1ccco1 | 1.01 (active) |
| CO[C@@]1(NC(=O)CSCC#N)C(=O)N2C(C(=O)[O-])=C(CSc3nnnn3C)CS[C@@H]21 [Prestw-700] | 0.997 (active) |
| Cc1nnc(NC(=O)c2cccc([N+](=O)[O-])c2)s1 | 1 (active) |
| COc1ccc(C2=CC(=Cc3cccc(OC)c3OC)C(=O)O2)c(OC)c1 | 1 (active) |
| Cc1ccc(NC(=O)CN2C(=O)c3ccccc3C2=O)c(C(=O)O)c1 | 1.02 (active) |
| CCC(C)(C)C(=O)O[C@H]1C[C@@H](C)C=C2C=C[C@H](C)[C@H](CC[C@@H]3C[C@@H](O)CC(=O)O3)[C@H]21 | 0.219 (inactive) |
| Cc1ccc(C(=O)NC(=S)Nc2nc(-c3cccc([N+](=O)[O-])c3)cs2)cc1C | 1 (active) |
| O=C(NCCN1CCOCC1)c1ccc(Cl)cc1 | 0.992 (active) |
| Cl.O=C1NCC2(CCN(CCc3ccccc3)CC2)O1 | 0.816 (active) |
| CCCc1nc2ccccc2c(NC(=O)CN2CCOCC2)c1CC.O=C(O)C(=O)O | 1 (active) |
| CC(C)(C)c1ccc(C(=O)Nc2nc3ccc([N+](=O)[O-])cc3s2)cc1 | 1 (active) |
| C1N2CN3CN1CN(C2)C3 | 1 (active) |
| O=S(=O)(Nc1ccnc2ccccc12)c1ccccc1 | 1.03 (active) |
| Cc1cc2c(cc1S(N)(=O)=O)S(=O)(=O)CCC2 | 1 (active) |
| C[C@H](N[C@@H](CCc1ccccc1)C(=O)O)C(=O)N1CCC[C@H]1C(=O)O.O.O | 0.993 (active) |
